Laboratory results reported in PubChem BioAssay (NCI).
This is part of a sample that, as a whole, favours compounds with a hit. Of some 83,000 tested, about 20% had one in any assay.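 The test compound was applied at a single concentration to cells in 96-well plates for 48 hours, and percent growth was recorded.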 Activity calls are given as the source filed them.

The compounds below were run on NCI-H322M lung (assay: NCI-60 one-dose screen, 48 h (100 = growth as untreated, 0 = no growth, -100 = all killed)). Conditions: 10 µM unless noted.
Procedure: Growth inhibition of the NCI-H322M human Non-Small Cell Lung tumor cell line is measured as a screen for anti-cancer activity. Cells are grown in 96 well plates and exposed to the test compound for 48 hours. Compounds are tested at a single concentration, which is 10^-5 M for most compounds. The reported endpoint is percent growth (GI% or GIPRCNT), where numbers from 0 - 100% represent growth inhibition, and numbers from -100% - 0 represent cell death. For example, a value of 40 represents 60% growth inhibition. A value of 0 means no net growth occurred over the course of the experiment. A value of -40 indicates 40% of cells at the beginning of the experiment died by the end of the experiment. A value of -100 means all cells are dead at the end of the experiment.
NCI-60 Human Tumor Cell Lines Screen was performed using the standard one-dose NCI protocol, which is described in more detail at https://dtp.cancer.gov/discovery_development/nci-60/default.htm.
Compounds with GIPRCNT values below 10 were considered active. Activity score was based on GIPRCNT using the following formula: […]
Score is 0 for GIPRCNT values of 100 or above, 50 for GIPRCNT values of 0, and 100 for GIPRCNT values of -100.

Compound	growth
O=c1cc(CNc2cc(F)cc(F)c2)c2ccc(I)cc2[nH]1	48.3% (inactive)
CCN1CCN(CCNc2nccc(-c3c(-c4ccc(F)c(O)c4)nc4occn34)n2)S1(=O)=O	64.3% (inactive)
O=c1oc2c(cc1-c1ccccc1)c[n+]([O-])c1ccccc21	104% (inactive)
Cc1[nH]n(-c2cccc(Cl)c2)c(=O)c1/C=C1\C=c2ccccc2=CC1=O	84.1% (inactive)
O=C1C(Cl)=C(Nc2ccccc2)C(=O)c2ccccc21	92.5% (inactive)
CNCCCNc1nc2ccccc2c2c(=O)c3cc(Cl)ccc3sc12	70.4% (inactive)
CSc1nc(-c2ccco2)c(C#N)c(=O)n1C	89.6% (inactive)
CC1=C2CC/C(C)=C/CC[C@]3(C)O[C@H]3CC/C(C)=C/[C@H]2OC1	101% (inactive)
CCCOC(=O)Nc1nc2ccc(SCC)cc2s1	99.3% (inactive)
C[C@@H]1NC(=O)[C@H](Cc2ccccc2)N(Cc2cccnc2)C1=O	109% (inactive)
O=C(NCCCCCCNC(=O)OCc1ccc2c(Cl)cc(Cl)c(O)c2n1)OCc1ccc2c(Cl)cc(Cl)c(O)c2n1	43.6% (inactive)
Oc1c(CN2CCC(N3CCOCC3)CC2)cc(Cc2cc(CN3CCC(N4CCOCC4)CC3)c(O)c3ncccc23)c2cccnc12	37.6% (inactive)
N#Cc1ccc(/C=C/c2cn(-c3ccccc3)nc2-c2cccc([N+](=O)[O-])c2)cc1	62.9% (inactive)
CN(C)CCn1c(=O)c2ccccc2n2nc3ccccc3c12	85% (inactive)
COc1ccc(N/N=C/c2cn(-c3ccc(C(=O)O)cc3)nc2-c2cc3ccccc3oc2=O)cc1	85.2% (inactive)
CCCn1c(=S)sc2c(NNC(C)=O)nc(C)nc21	101% (inactive)
Cn1c(=O)[nH]c(=O)c2nc3c(nc21)-c1ccccc1C3=O	102% (inactive)
C=C(C)[C@@H]1CC[C@]2(C)[C@H](C=CC3=C4C[C@@](C)(CO)CC[C@]4(C)CC[C@]32C)[C@@]1(C)CCCN	-14.3% (active)
CS(=O)/C(C#N)=C\C=C\c1cccc(Cl)c1 (stereo not given)	24.1% (inactive)
Cc1nn(-c2ccc([N+](=O)[O-])cc2)c2ncnc(N/N=C/c3ccccc3O)c12	13.4% (inactive)

Compound	growth
CCOC(=O)NC(=S)n1oc(=O)c2ccccc21	98.8% (inactive)
COc1ccc2cc(-c3nc4ccc(C)cn4c3NCc3ccco3)c(=O)[nH]c2c1	74.1% (inactive)
COc1ccc2c(c1)CC[C@@H]1[C@@H]2CC[C@]2(C)c3c(cc(C#N)c4c3sc3ccccc34)C[C@@H]12	108% (inactive)
Cc1ccccc1N1CCN(C(=S)c2ccccc2)CC1	102% (inactive)
CC1(C)CC(=O)C2=C(C1)C(c1ccc(Cl)cc1)n1ncc(C#N)c1N2 (stereo not given)	90.9% (inactive)
CN(C)c1ccc(/C=C2\C=C(c3nc4ccccc4s3)OC2=O)cc1	93.2% (inactive)
Nc1cc(-c2ccc(Cl)cc2)nn1-c1nnc(/C=C/c2ccco2)c(=O)[nH]1	24.4% (inactive)
Cc1cc(O)c(=O)cc2c1C[C@H]1CC(C)(C)/C=C/C[C@]3(C)Oc4cc(=O)c(O)cc(C)c4C[C@H]3C[C@H](O)[C@@]1(C)O2	24.3% (inactive)
Cc1ccc(S(=O)(=O)OC[C@]23CCC(C)(C)C[C@H]2C2=CC[C@@H]4[C@@]5(C)CCCNC(C)(C)[C@@H]5CC[C@@]4(C)[C@]2(C)CC3)cc1	79.7% (inactive)
COC1/C=C/OC2(C)Oc3c(C)c(O)c4c(O)c(c(/C=N/N(c5ccccc5)c5ccccc5)c(O)c4c3C2=O)NC(=O)C(C)=C/C=C/C(C)C(O)C(C)C(O)C(C)C(OC(C)=O)C1C (stereo not given)	109% (inactive)
Fc1cc2[nH]ncc2c2c3c(c(-c4cn[nH]c4C(F)(F)F)nc12)CCCC3	-0.0231% (active)
O=C(/C=C/c1ccccc1)c1ccc(-n2cc(CN3CCN(c4cc5c(cc4F)c(=O)c(C(=O)O)cn5C4CC4)CC3)nn2)cc1	84.4% (inactive)
Clc1ccc(Nc2ncc(Cc3cccc(Cl)c3Cl)s2)cc1	110% (inactive)
COc1cc2ncnc(Nc3ccc(F)c(Cl)c3)c2cc1OCC(=O)N1CCOCC1	24.7% (inactive)
CNCC[C@H](Oc1cccc2ccccc12)c1cccs1	98.2% (inactive)
CCN(CCNc1ccc(C)c2sc3cc(Cl)ccc3c(=O)c12)CC(C)(C)O	74% (inactive)
CCCCCCCCCCOC(=O)c1nn(C(C)=O)c2cc(C)c(C)cc12	107% (inactive)
C=C1C(=O)O[C@H]2[C@H]1CC/C(COC(=O)NCc1ccc(Cn3c(=O)sn(-c4ccccc4)c3=O)cc1)=C\CC[C@@]1(C)O[C@@H]21	92.7% (inactive)
CCCCO[C@@H]1C=C2[C@H]3CC(C)(C)C(=O)C[C@]3(C(=O)O[C@@H]3O[C@H](CO[C@@H]4O[C@H](CO)[C@@H](OC5OC(C)C(O)C(O)C5O)[C@H](O)[C@H]4O)[C@@H](O)[C@H](O)[C@H]3O)CC[C@@]2(C)[C@]2(C)CC[C@H]3C(C)(C)C(=O)CC[C@]3(C)[C@@H]12 (stereo not given in full)	84.3% (inactive)
O=C(NCCNC(c1ccccc1)C(NCCNC(=O)c1ccccc1)c1ccccc1)c1ccccc1 (stereo not given)	95.7% (inactive)
